HP1b binding inh: HTS for Inhibitors of HP1-beta Chromodomain Interactions with Methylated Histone Tails; Chromobox protein homolog 1 (Homo sapiens), P83916; hit rate 0.56% among 390,000; Potency, µM (top dose mostly 114 µM), without a hit: at the highest dose activity change, negative = inhibition, most hits filed as inhibitors; AlphaScreen HP1-beta / biotin-H3K9me3 peptide binding; also: nearly all actives have a fitted effect of over 70% in size
Target sequence (P83916 whole entry, looked up): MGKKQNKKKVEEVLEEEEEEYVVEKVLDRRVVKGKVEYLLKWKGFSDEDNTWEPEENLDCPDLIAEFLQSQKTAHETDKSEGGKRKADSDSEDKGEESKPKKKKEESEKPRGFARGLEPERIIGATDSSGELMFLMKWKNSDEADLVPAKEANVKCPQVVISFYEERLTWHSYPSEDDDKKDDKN
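HP1-beta protein (50 nM final) preincubated 30 min at room temperature with biotinylated H3(1-18)K9me3 peptide (50 nM) in PBS pH 7.4, 0.01% Tween-20, then compound added for 30 min. AlphaScreen streptavidin donor/nickel chelate acceptor beads (10 ug/mL final), 30 min dark, luminescence read.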
L3MBTL1 block: qHTS Assay for the Inhibitors of L3MBTL1; Lethal(3)malignant brain tumor-like protein 1 (Homo sapiens), Q9Y468; AlphaScreen L3MBTL1–H3K9me1 peptide binding; Potency, µM (doses to about 57.1 µM), without a hit: top-dose activity, negative = inhibition, usual class: inhibitors; hit rate 0.66% among 230,000; AID 485360, 2010; also: % is scaled to controls: 0 for no effect and ±100 for the full control effect; nearly all actives have a fitted effect of over 60% in size
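L3MBTL1 (50 nM) pre-complexed 30 min with biotinylated H3(1-15)K9me1 peptide (75 nM), then compounds added for 30 min at room temperature; AlphaScreen streptavidin donor/nickel chelate acceptor beads (10 ug/mL final) read after 30 min dark incubation.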
JMJD2A Tudor inh: qHTS Assay for Inhibitors of JMJD2A-Tudor Domain. Lysine-specific demethylase 4A (Homo sapiens), O75164. AID 504339, 2011. Potency, µM (doses to about 114 µM), without a hit: top-dose activity change, negative = inhibition, most hits filed as inhibitors. hit rate 4.4% among 390,000. AlphaScreen JMJD2A-Tudor / H3K4me3 peptide binding; also: % is scaled to controls: 0 for no effect and ±100 for the full control effect; nearly all actives have a fitted effect of over 50% in size
Sfp inh: qHTS Assay for Inhibitors of Bacillus subtilis Sfp phosphopantetheinyl transferase (PPTase); 4'-phosphopantetheinyl transferase ffp (Bacillus subtilis), Q9F4F7; Biochemical Sfp PPTase activity, qHTS; Potency, µM, without a hit: largest response in the series, negative = inhibition, hits mostly inhibitors; hit rate 3.5% among 310,000; AID 1490, 2009;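 also: the enzyme is Sfp with the accession as filed and its product quenches rhodamine fluorescence; 0% = enzyme reaction without inhibitor and -100% = no enzyme wells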
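Buffer: 50 mM Hepes-Na pH 7.6, 10 mM MgCl2, 0.01% Nonidet P-40, 0.01% BSA. Enzyme 15 nM, pre-exposed to compound 15 min; substrates then added and fluorescence change tracked over 30 min.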
G9a inh: qHTS Assay for Inhibitors of Histone Lysine Methyltransferase G9a; Potency, µM (doses to about 102 µM), for inactives: top-dose activity, negative = inhibition, hits mostly inhibitors; hit rate 8.8% among 350,000; Histone-lysine N-methyltransferase EHMT2 (Homo sapiens), Q96KQ7; AID 504332, 2011; G9a H3K9 monomethylation, AlphaScreen, 2 h; also: % is scaled to controls: 0 for no effect and ±100 for the full control effect; nearly all actives have a fitted effect of over 75% in size
Target sequence (Q96KQ7 913-1193 limits assumed): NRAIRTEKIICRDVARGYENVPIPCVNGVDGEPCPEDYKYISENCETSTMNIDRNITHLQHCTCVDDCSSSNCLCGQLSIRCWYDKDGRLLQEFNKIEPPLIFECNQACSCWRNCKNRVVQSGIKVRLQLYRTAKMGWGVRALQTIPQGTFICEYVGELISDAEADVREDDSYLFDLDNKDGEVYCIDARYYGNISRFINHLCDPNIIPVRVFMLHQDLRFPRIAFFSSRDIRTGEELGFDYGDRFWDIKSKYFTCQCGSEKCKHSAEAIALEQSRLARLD
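AlphaScreen read-out: biotin-H3K9 peptide (500 nM) methylation by 20 nM enzyme with 20 uM SAM, 2 h at room temperature after 15 min compound preincubation; anti-monomethyl H3K9 antibody plus donor/acceptor beads, 10 min dark.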
BAZ2B block: qHTS Assay for Inhibitors of BAZ2B; Potency, µM (highest dose often 114 µM), without a hit: at the top dose activity change, negative = inhibition, hits mostly inhibitors; Bromodomain adjacent to zinc finger domain protein 2B (Homo sapiens), Q9UIF8; AID 504333, 2011; hit rate 4.4% among 360,000; AlphaScreen BAZ2B-H3K14Ac peptide displacement; also: % is scaled to controls: 0 for no effect and ±100 for the full control effect; nearly all actives have a fitted effect of over 60% in size
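BAZ2B (50 nM) with biotin-H3(5-23)K14Ac peptide (50 nM) in PBS pH 7.4, 0.01% Tween-20, preformed 30 min, then compound 30 min at room temperature; top concentration 110uM. AlphaScreen streptavidin donor/nickel chelate acceptor beads (10 ug/mL final), 20 min dark, signal read.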
The depositor's hits bear a star; u = inconclusive; x = no result shown; ! = not confirmed by another sample; [ ] = remark or other dose. Sampled rows, rich in hits. Any-hit rate of the full collection: about 12%. Calls follow the shape of the dose curve; as a rule, active = well fitted curve in the direction sought with a large enough effect; inconclusive = small, poorly fitted or top-dose-only effect, or another doubt; inactive = no such curve, though single readings can be large; an effect the other way counts as inactive or inconclusive. Potency is read from the fitted curve at half-maximal effect.

SMILES	HP1b binding inh	L3MBTL1 block	JMJD2A Tudor inh	Sfp inh	G9a inh	BAZ2B block
CC(=O)Nc1ccc(NC(=O)CCc2c(C)nc3c(c(C)nn3-c3ccc(C)cc3)c2C)cc1	60%	x	-12%	x	17%[59 µM]	11%
COc1ccc([N+](=O)[O-])cc1NC(=O)CCS(=O)(=O)c1ccc(Br)cc1	u	x	40µM*	12%	14µM*	50µM*
CCOC(=O)C1CCN(C(=O)Cn2ncc3c4ccccc4n(Cc4ccccc4)c3c2=O)CC1	11%	x	-12%	x	5%[59 µM]	-19%
COc1ccc(S(=O)(=O)Nc2cccc3ccc(O)cc23)cc1	4%	x	-13%	x	x	x
CC1=C(c2ccc(C)c(C)c2)S(=O)(=O)N=C1N1CCC(C(=O)N2CCC(C(N)=O)CC2)CC1	25%	x	0%	x	16%[59 µM]	1%
CCOC(=O)c1cc(S(=O)(=O)NCc2ccc(Cl)cc2)[nH]n1	12%[57 µM]	x	-22%	x	7.9µM*	u
CCOc1ccc(NC(=O)c2sc3nc(N4CCOCC4)c4c(c3c2N)CCCC4)cc1	29%	x	-11%	-4%	u	-17%
Cc1c(Nc2c3c(c(C#N)c4nc5ccccc5n24)CCC3)c(=O)n(-c2ccccc2)n1C	x	-2%	x	4%	50µM*	-30%
CCc1ccccc1NC(=O)Cn1c(=O)n(Cc2ccc(OC)cc2)c(=O)c2oc3ccccc3c21	6%	x	-13%	x	2%[59 µM]	-4%
CCCc1c(C(=O)NNc2ccc(C)cc2)cnn1-c1ccccc1	-9%	-6%	u	11%	4.5µM*	u
COc1ccc(CCNC(=O)CSc2cc(=O)n(C)c3ccccc23)cc1OC	48%	x	-5%	x	u	x
CCCCNC(=O)c1onc(CSc2nc3ccccc3[nH]2)c1C(=O)NCCCC	37%	5%	-23%	14%	71µM*	-3%
C=CCN1C(=O)/C(=N/n2cnnc2)c2ccccc21	7%	-8%	-10%	-1%	1%[12.7 µM]	-33%
Cc1cccc(NCc2nnc(-c3ccccc3)o2)c1C	-13%	-5%	79µM*	12%	5%	-7%
CSc1ccc(/C=N/Nc2nc(C)cc(=O)[nH]2)cc1	15%	6%	u	56µM*	1%	-6%
Cc1ccc(-n2ncc(C(=O)N3CCN(C4CCCCC4)CC3)c2C2CCN(C(=O)OC(C)(C)C)CC2)cc1C	21%	x	-13%	x	-1%[59 µM]	6%[57.1 µM]
CN(C)c1ccc(NC(=O)c2ccc3nsnc3c2)cc1	-13%	-3%	-35%	-8%	4.5µM*	-11%
CCc1ccc(NC(=O)Cn2c(=O)n(-c3cc(C)cc(C)c3)c(=O)c3oc4ccccc4c32)cc1	14%	x	-9%	x	-3%[59 µM]	-4%
O=[N+]([O-])c1ccc(/C=N/N/C(=N/c2ccccn2)c2ccccn2)cc1	23%	-4%	-29%	45µM*	10%[12.7 µM]	-3%
Cc1c(C(=O)NCc2ccc(Cl)cc2)sc2nc3n(c(=O)c12)CCCC3	115%	x	9%	x	11µM*	-23%
CCc1nc(NCc2ccco2)c2oc3ccccc3c2n1	1%	-11%	-27%	u	u	79µM*
CC(=O)c1cc(-c2ccc(F)cc2)n(CCC(=O)Nc2nc3c(C)cccc3s2)c1C	26%	x	-5%	x	3%[59 µM]	0%
CN(CCc1ccccn1)C(=O)Nc1ccc(F)cc1	24%	6%	-20%	5%	21%[59 µM]	17%
Cc1cc(Br)ccc1OCCCCN1CCCCC1	u	-17%	1.6µM*	45µM*	u	50µM*
CCn1c(=O)c2cc(C(=O)N(CC(C)C)CC(C)C)sc2c2ccccc21	41%	x	7%	x	3%[59 µM]	5%
SMILES	HP1b binding inh	L3MBTL1 block	JMJD2A Tudor inh	Sfp inh	G9a inh	BAZ2B block
Cc1ccc(-n2nc(C)c(/C=N/n3c(C)n[nH]c3=S)c2Cl)cc1	30%	x	-20%	6%	3.2µM*	7%
COc1ccc2c(c1)O[C@H](c1ccc3c(c1)OCO3)[C@@H](OC(=O)NCCc1ccc(OC)c(OC)c1)C2=O	x	x	x	-7%	x	x
COc1ccc(CC(=O)Nc2ccc(-c3nc4ccccc4s3)c(C)c2)cc1OC	21%	x	-12%	x	13%[59 µM]	-4%
CCCCC1=CC2=CC(=O)C(C)(OC(=O)C3CCCC3)C(=O)C2=CO1 (stereo not drawn)	u	x	79µM*	71µM*!	u	50µM*
Cc1ccc(-c2cc(C(=O)N(C)CC(=O)Nc3ccccc3Br)c3ccccc3n2)o1	0%	1%	u	x	8.9µM*	-1%
COc1cccc(OCCNCc2ccccc2)c1	-3%	3%	6.3µM*	-18%	7.9µM*	u
COc1ccc2[nH]c(C(=O)N3CCCN(Cc4ccc(F)cc4)CC3)cc2c1	-29%	-20%	u	21%	50µM*	-32%
Cc1cccc(CN2CCN(CC(=O)O)C2=O)c1	32%	-8%	4%	89µM*	u	-11%
O=C1c2ccccc2NC(c2cccc([N+](=O)[O-])c2)N1CCc1ccccc1 (stereo not drawn)	-12%	x	u	6%	45µM*	u
CCc1ccc(CNCCNC(=O)c2ccco2)cc1	15%[57 µM]	x	-24%	x	x	x
Cn1nnnc1SCC1=C(C(=O)O)N2C(=O)[C@@H](NC(=O)[C@H](O)c3ccccc3)[C@H]2SC1	u	u	22µM*	u	13µM*	50µM*
CC(C)CN1CC[C@@]2(CCCN(C(=O)c3cnccn3)C2)C1	x	x	x	-5%	7%[12.7 µM]	x

Bioassay records (PubChem BioAssay)
